Activity calls are given as the source filed them.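 The calls were made as follows, unless noted: active = compound raises insulin release from rat beta cells at 5 mM glucose, no numeric limit stated; inactive = the rest.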
Key:
[1] = stimulators of insulin release from INS-1E, primary screen, cell-based, 5 mM glucose, NPC library (AID 1117329); conditions: rat INS-1E insulin secretion, at 10 µM, stronger effect = higher value; also: reference of the scale not given here
[2] = growth inhibition of GSK3B-pretreated HCT116 cells – cell-based, CellTiter-Glo, 0.2 to 20 µM (AID 1117336;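 active = compounds lowering colon cancer cell viability after pretreatment blocking the GSK3B kinase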); conditions: HCT116 viability after GSK3B inhibitor, at 20 µM, stronger effect = higher value
[3] = inhibition of endothelial tube formation, primary screen, imaging, VEGF stimulated, CD31 staining, tube area, NPC library (AID 1117340;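 active = compound that reduces growth-factor-driven endothelial tube area in a mixed cell culture, no cutoff stated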); conditions: VEGF-stimulated ADSC/ECFC co-culture, at 10 µM, stronger effect = higher value
[4] = GLP1 release stimulators, primary, NCI-H716, NPC library (AID 1117341;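 active = compound raises GLP1 secretion from the human gut endocrine cells, with no numeric limit stated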; also: reference of the scale not given here); conditions: NCI-H716 cells, at 10 µM, stronger effect = higher value
[5] = HCT116 colon cancer cell growth inhibition, primary screen, CellTiter-Glo luminescence, NPC library (AID 1117342;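 active = compounds that lower survival of HCT116 colon cancer cells in the luminescence readout, no numeric limit stated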); conditions: at 20 µM (top of the series)
[6] = reduced SW480 viability measured with CellTiter-Glo, NPC library, primary (AID 1117343;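 active = compounds that lower viability of the colon cancer cells in the luminescence readout, with no numeric limit stated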); conditions: CellTiter-Glo luminescence; at 20 µM (top of the series)
[7] = NPC library primary testing for decreased DLD-1 cell viability via CellTiter-Glo (AID 1117346;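 active = compounds that lower survival of DLD-1 colon cancer cells in the luminescence readout, no cutoff given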); conditions: DLD-1 viability, CellTiter-Glo luminescence; at 20 µM (top of the series)
[8] = target: 6-phosphogluconate dehydrogenase, decarboxylating (Homo sapiens) (UniProt P52209); assay: inhibition of human phosphogluconate dehydrogenase – biochemical, recombinant enzyme, NADPH absorbance, primary screen (AID 1159550;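 active = at least 20% inhibition of 6-phosphogluconate dehydrogenase activity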); conditions: recombinant 6PGD, NADPH absorbance 341 nm; at 10 µM; stronger effect = higher value
Sequence of 6-phosphogluconate dehydrogenase, decarboxylating (Homo sapiens) (P52209 whole entry, looked up): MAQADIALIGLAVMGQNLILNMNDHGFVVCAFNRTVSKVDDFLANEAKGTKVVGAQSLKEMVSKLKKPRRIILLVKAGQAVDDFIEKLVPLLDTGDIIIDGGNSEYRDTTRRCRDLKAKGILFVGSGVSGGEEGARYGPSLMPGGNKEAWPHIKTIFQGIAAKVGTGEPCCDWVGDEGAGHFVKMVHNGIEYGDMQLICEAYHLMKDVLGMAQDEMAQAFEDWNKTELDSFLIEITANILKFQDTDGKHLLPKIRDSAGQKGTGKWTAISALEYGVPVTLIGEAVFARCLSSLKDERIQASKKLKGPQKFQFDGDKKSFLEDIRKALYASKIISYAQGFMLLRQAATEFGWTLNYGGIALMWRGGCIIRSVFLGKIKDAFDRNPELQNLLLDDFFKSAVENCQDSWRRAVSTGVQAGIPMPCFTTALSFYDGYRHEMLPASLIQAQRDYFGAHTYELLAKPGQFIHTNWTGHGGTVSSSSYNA

CC(=O)OCC(=O)[C@@]1(O)[C@H](C)C[C@H]2[C@@H]3CCC4=CC(=O)C=C[C@]4(C)[C@@]3(F)[C@@H](O)C[C@@]21C
inactive: insulin secretion stimulation [1] 0.55% | viability decrease [2] 10.3% | tube area decrease [3] -13.1% | GLP1 secretion stimulation [4] 4% | inhibition of viability [5] 7.2% | viability decrease (inhibition) [6] 32.2% | viability decrease (inhibition) [7] -4.9% | inhibition [8] -7.66%

CC(=O)[C@@]1(O)CC[C@H]2[C@@H]3C[C@H](C)C4=CC(=O)C=C[C@]4(C)[C@@]3(F)[C@@H](O)C[C@@]21C
inactive: insulin secretion stimulation [1] -1.1% | viability decrease [2] -45.9% | tube area decrease [3] -16% | GLP1 secretion stimulation [4] -0.3% | inhibition of viability [5] -1.33% | viability decrease (inhibition) [6] -18.3% | viability decrease (inhibition) [7] -7.2% | inhibition [8] 15.2%

C[C@@H]1C[C@H]2[C@@H]3CCC4=CC(=O)C=C[C@]4(C)[C@@]3(F)[C@@H](O)C[C@]2(C)[C@@]1(O)C(=O)COP(=O)(O)O
inactive: insulin secretion stimulation [1] -6.4% | viability decrease [2] -4.3% | tube area decrease [3] 0.7% | GLP1 secretion stimulation [4] -2.2% | inhibition of viability [5] 2.57% | viability decrease (inhibition) [6] 24.1% | viability decrease (inhibition) [7] -4.8% | inhibition [8] -4.39%

C[C@@H]1C[C@H]2[C@@H]3C[C@H](F)C4=CC(=O)C=C[C@]4(C)[C@@]3(F)[C@@H](O)C[C@]2(C)[C@@]1(O)C(=O)CO
inactive: insulin secretion stimulation [1] 2.8% | viability decrease [2] -29.3% | tube area decrease [3] -2.9% | GLP1 secretion stimulation [4] -2.9% | inhibition of viability [5] 4.83% | viability decrease (inhibition) [6] -11.5% | viability decrease (inhibition) [7] -9.6% | inhibition [8] 8.65%

NC/C=C/C(=O)O
inactive: insulin secretion stimulation [1] 1.5% | viability decrease [2] -42.3% | tube area decrease [3] -0.5% | GLP1 secretion stimulation [4] -2.6% | inhibition of viability [5] 3.67% | viability decrease (inhibition) [6] 11.1% | viability decrease (inhibition) [7] -6.3% | inhibition [8] 0.304%

C[C@@H]1C[C@H]2[C@@H]3C[C@H](F)C4=CC(=O)C(Cl)=C[C@]4(C)[C@@]3(F)[C@@H](O)C[C@]2(C)[C@@]1(O)C(=O)CO
inactive: insulin secretion stimulation [1] -0.6% | viability decrease [2] 6.2% | tube area decrease [3] -1.8% | GLP1 secretion stimulation [4] 4.6% | inhibition of viability [5] 33.1% | viability decrease (inhibition) [6] 12% | viability decrease (inhibition) [7] 8.3%

Oc1ccc(Cl)cc1Cc1cc(Cl)ccc1O
active: viability decrease [2] 100% | tube area decrease [3] 109% | GLP1 secretion stimulation [4] 30.9% | inhibition of viability [5] 102% | viability decrease (inhibition) [6] -50.4% | viability decrease (inhibition) [7] 105%
inactive: insulin secretion stimulation [1] -0.9% | inhibition [8] -8.92%

C[C@@H]1C[C@H]2[C@@H]3CCC4=CC(=O)C=C[C@]4(C)[C@@]3(F)[C@@H](O)C[C@]2(C)[C@H]1C(=O)CO
inactive: insulin secretion stimulation [1] 7.5% | viability decrease [2] -14.3% | tube area decrease [3] 6.7% | GLP1 secretion stimulation [4] -0.7% | inhibition of viability [5] 9.7% | viability decrease (inhibition) [6] 3.5% | viability decrease (inhibition) [7] -5%

C[C@]12CCC(=O)C=C1C=C[C@@H]1[C@@H]2CC[C@@]2(C)[C@H]1CC[C@@]21CCC(=O)O1
inactive: insulin secretion stimulation [1] -2.6% | viability decrease [2] 22.8% | tube area decrease [3] 9% | GLP1 secretion stimulation [4] 3.3% | inhibition of viability [5] 33.6% | viability decrease (inhibition) [7] 11.5% | inhibition [8] -1.14%
active: viability decrease (inhibition) [6] 60.5%

CC(=O)OCC(=O)[C@H]1CC[C@H]2[C@@H]3CCC4=CC(=O)CC[C@]4(C)[C@H]3CC[C@]12C
inactive: insulin secretion stimulation [1] 0.3% | viability decrease [2] 0.8% | tube area decrease [3] -2.5% | GLP1 secretion stimulation [4] -0.6% | inhibition of viability [5] 34.5% | viability decrease (inhibition) [6] 1.2% | viability decrease (inhibition) [7] -9.6% | inhibition [8] 2.51%

C[C@]12C=CC(=O)C=C1CC[C@H]1[C@@H]3C[C@@H](O)[C@](O)(C(=O)CO)[C@@]3(C)C[C@H](O)[C@@]12F
inactive: insulin secretion stimulation [1] -0.5% | viability decrease [2] 8.2% | tube area decrease [3] -16.1% | GLP1 secretion stimulation [4] -3.1% | inhibition of viability [5] 11% | viability decrease (inhibition) [6] 13.3% | viability decrease (inhibition) [7] 14.8% | inhibition [8] -17.6%

C[C@]12CCC(=O)C=C1CC[C@@H]1[C@@H]2[C@@H](O)C[C@@]2(C)[C@H]1CC[C@]2(O)C(=O)COP(=O)(O)O
active: viability decrease (inhibition) [6] -5.9%
inactive: insulin secretion stimulation [1] 1.8% | viability decrease [2] -2.5% | tube area decrease [3] -8.4% | GLP1 secretion stimulation [4] -1% | inhibition of viability [5] -7.2% | viability decrease (inhibition) [7] -10.7% | inhibition [8] 7.31%

COc1cc(N)c(Cl)cc1C(=O)NC1CCN(Cc2ccccc2)CC1
inactive: insulin secretion stimulation [1] 9.3% | viability decrease [2] -6.7% | tube area decrease [3] 5.3% | GLP1 secretion stimulation [4] -0.7% | inhibition of viability [5] 38.2% | viability decrease (inhibition) [6] 26.2% | viability decrease (inhibition) [7] 6.4% | inhibition [8] -7.99%

OCC(O)CN1CCN(c2ccccc2)CC1 (centres undefined)
inactive: insulin secretion stimulation [1] 0.6% | viability decrease [2] -6.6% | tube area decrease [3] -0.2% | GLP1 secretion stimulation [4] -1.1% | inhibition of viability [5] 4.03% | viability decrease (inhibition) [6] 29% | viability decrease (inhibition) [7] -12.9% | inhibition [8] 8.41%

O=c1[nH]cnc2c1ncn2[C@@H]1O[C@H](CO)[C@@H](O)[C@H]1O
inactive: insulin secretion stimulation [1] -0.1% | viability decrease [2] -12.4% | tube area decrease [3] 2.1% | GLP1 secretion stimulation [4] 0.9% | inhibition of viability [5] -0.1% | viability decrease (inhibition) [6] -39.7% | viability decrease (inhibition) [7] -12.5% | inhibition [8] -10.6%

CC(=O)N[C@@H](CS)C(=O)O
inactive: insulin secretion stimulation [1] 0.8% | viability decrease [2] -18.8% | tube area decrease [3] 18% | GLP1 secretion stimulation [4] 0.7% | inhibition of viability [5] -0.95% | viability decrease (inhibition) [6] 0.1% | viability decrease (inhibition) [7] 7.4% | inhibition [8] -17.2%

O=C(O)[C@@H](O)[C@H](O)[C@H](O)[C@@H](O)C(=O)O
active: viability decrease (inhibition) [6] 57.2%
inactive: insulin secretion stimulation [1] 3.6% | viability decrease [2] -8.4% | tube area decrease [3] 23.5% | GLP1 secretion stimulation [4] -1.9% | inhibition of viability [5] 1.7% | viability decrease (inhibition) [7] -6.1% | inhibition [8] 3.91%

Source: PubChem BioAssay
